Data taken from PubChem BioAssay AID1220 (Sanford-Burnham Center for Chemical Genomics, 2008).
About 1,300 (0.68%) of roughly 190,000 compounds were called active. The sample holds actives, similar compounds and a random draw of the others, so the mix is not that of the screen. A number with no mark means an inactive call. Cut-off read from the data, not from the text of the source: active = inhibition above about 50%; inactive = the rest.

Target: Mannose-6-phosphate isomerase (Homo sapiens) (UniProt P34949)
Assay: MPI inhibition at elevated mannose 6-phosphate – biochemical, fluorescence intensity, high mannose 6-phosphate, primary screen (AID 1220)
Conditions: recombinant PMI enzyme, coupled fluorescence intensity; at 20 µM; stronger effect = higher value

Mannose-6-phosphate isomerase (Homo sapiens), sequence (P34949 whole entry, looked up): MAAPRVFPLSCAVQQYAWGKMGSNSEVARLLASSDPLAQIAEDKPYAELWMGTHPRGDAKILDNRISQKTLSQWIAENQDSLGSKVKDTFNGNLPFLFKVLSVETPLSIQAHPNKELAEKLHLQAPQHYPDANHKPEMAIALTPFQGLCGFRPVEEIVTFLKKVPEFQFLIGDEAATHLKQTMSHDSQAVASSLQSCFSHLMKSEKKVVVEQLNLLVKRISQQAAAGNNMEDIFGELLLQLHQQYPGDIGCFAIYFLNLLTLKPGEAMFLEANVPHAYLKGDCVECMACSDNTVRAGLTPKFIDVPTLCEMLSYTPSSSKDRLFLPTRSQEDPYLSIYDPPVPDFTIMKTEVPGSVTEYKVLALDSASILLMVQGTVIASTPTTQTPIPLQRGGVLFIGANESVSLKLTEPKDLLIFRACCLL

Q: For `O=C(COC(=O)[C@H](Cc1ccccc1)NC(=O)c1ccco1)NC(c1ccccc1)c1ccccc1`, which inhibition is on record?
A: 11.5%

Q: `CCOc1ccc(NCCC#N)cc1` was tested. Which inhibition did it give?
A: 2.3%

Q: How did the inhibition turn out when `Cn1ncc(N=Cc2ccccc2O)c1C(=O)Nc1ccccc1` was run?
A: 16.9%

Q: Which inhibition does the source give for `Cc1ccc(CC(=O)Nc2cccnc2)cc1` here?
A: 10.1%

Q: How did the inhibition turn out when `O=C(Nc1cccn2ncnc12)C(F)(F)F` was run?
A: -1.2%

Q: How did the inhibition turn out when `O=C(c1ccccc1)c1coc2c1C(=O)c1ccccc1C2=O` was run?
A: 30.7%

Q: For `CCNC(=S)Nc1cc(OCC)c(NC(=O)c2ccco2)cc1OCC`, which inhibition is on record?
A: 52.8% (active)

Q: With `Cc1cccc(OCCOCCN2CCNCC2)c1C` as the compound, how does the inhibition read?
A: -5%

Q: `C=CCc1cc(/C=N/NC(=O)CSc2nnc(CCCc3ccc(OC)cc3)o2)cc(OC)c1O` was tested. Which inhibition did it give?
A: -3.4%

Q: With `Nc1c(C(=O)Nc2ccccc2F)sc2nc(-c3ccco3)ccc12` as the compound, how does the inhibition read?
A: 59.6% (active)

Q: How did the inhibition turn out when `CCCCCCn1c(=O)[nH]c2nc3cc(N)ccc3nc2c1=O` was run?
A: 24%

Q: How did the inhibition turn out when `COc1ccc2o/c(=N/NC(=S)Nc3ccccc3)c(C(N)=O)cc2c1` was run?
A: 7.1%

Q: With `Cc1ccc(-n2cc(CN3CCNC(=O)CC3)c(-c3cccc(C)c3)n2)cc1` as the compound, how does the inhibition read?
A: 12.5%

Q: Which inhibition does the source give for `Cc1ccccc1-c1nc(CN(Cc2c(C)nn(C)c2C)C2CC2)c(C)o1` here?
A: 5.6%

Q: How did the inhibition turn out when `O=[N+]([O-])c1ccc(N=Cc2ccc(Br)c([N+](=O)[O-])c2)cc1` was run?
A: 7.8%

Q: How did the inhibition turn out when `Cc1ccccc1C(=O)NC(=S)Nc1ccc(S(=O)(=O)N2CCOCC2)cc1` was run?
A: 3.6%

Q: For `Nc1nc(SCC(=O)Nc2cc(S(=O)(=O)N3CCOCC3)ccc2Cl)n[nH]1`, which inhibition is on record?
A: -10.9%

Q: Which inhibition does the source give for `COc1ccc(S(=O)(=O)CCC(=O)N2CCN(c3ccc(F)cc3)CC2)cc1` here?
A: -1.5%

Q: `Cc1cc(Cl)ccc1OCCCC(=O)N1CCCCC1` was tested. Which inhibition did it give?
A: -5.5%

Q: For `Cc1ccccc1C(=O)NNC(=O)C12CC3CC(CC(C3)C1)C2`, which inhibition is on record?
A: 7%

Q: Which inhibition does the source give for `Cc1c(N=CC=Nc2c(C)n(C)n(-c3ccccc3)c2=O)c(=O)n(-c2ccccc2)n1C` here?
A: -5.1%

Q: Which inhibition does the source give for `Fc1ccc(CN2CCCCCCC2)cc1` here?
A: -6.8%

Q: With `O=C(c1ccccc1[N+](=O)[O-])N1CCCN(C(=O)c2ccccc2[N+](=O)[O-])CC1` as the compound, how does the inhibition read?
A: -6.8%

Q: Which inhibition does the source give for `CC(=O)Nc1ccc(C(=O)OCC(=O)Nc2ccccc2Sc2ccccc2)cc1` here?
A: 2.4%

Q: `CCOc1cc(NC(=S)NCCCN2CCOCC2)c(OCC)cc1NC(=O)c1ccc(C)cc1` was tested. Which inhibition did it give?
A: 52.6% (active)

Q: `FC(F)Oc1ccc(/C=N/c2c(-c3ccc(OC(F)F)cc3)nc3n2CCS3)cc1` was tested. Which inhibition did it give?
A: 1.9%

Q: Which inhibition does the source give for `CN1CCOCCOCCN(C)C(=O)N2CCOCCOCCN(CCOCC2)C1=O` here?
A: 3%

Q: With `S=C(Nc1cccc2ccccc12)NC1CCCCC1` as the compound, how does the inhibition read?
A: 48.3%

Q: `Cc1cc(NC(=O)CN2CCN(S(=O)(=O)c3ccc(Cl)cc3)CC2)no1` was tested. Which inhibition did it give?
A: 2.2%

Q: Which inhibition does the source give for `Cc1ccc(/C=C2\SC(=S)N(C3CCS(=O)(=O)C3)C2=O)o1` (stereo not drawn) here?
A: 41.2%

Q: Which inhibition does the source give for `Cc1ccc(Cl)cc1NC(=O)C[n+]1ccc(Cc2ccc([N+](=O)[O-])cc2)cc1` here?
A: 55.3% (active)

Q: With `Cc1cc(F)ccc1NCc1cc2c(cc1[N+](=O)[O-])OCO2` as the compound, how does the inhibition read?
A: 37.6%

Q: Which inhibition does the source give for `Cc1cc(N2CCN(C)CC2)nc2ccc(NC(=S)N3CCN(c4ccc(F)cc4)CC3)cc12` here?
A: 29.1%

Q: Which inhibition does the source give for `CCOC(=O)c1c(-c2ccc(C)s2)csc1NC(=O)c1ccco1` here?
A: 3.5%

Q: `COc1cc([C@H](Cc2ccccc2)NC(C)=O)oc(=O)c1` was tested. Which inhibition did it give?
A: 53.9% (active)

Q: How did the inhibition turn out when `O=[N+]([O-])c1ccccc1Nc1ccccc1` was run?
A: -3.7%

Q: Which inhibition does the source give for `CN1CCN(CC(=O)Nc2cc(N3CCOCC3)ccc2[N+](=O)[O-])CC1` here?
A: 62.6% (active)

Q: Which inhibition does the source give for `CCn1c(-c2ccccc2Cl)nn(CC(=O)Nc2cc(Cl)ccc2Cl)c1=S` here?
A: 4.7%

Q: For `CC(/C=N/NC(=O)c1cc(-c2ccccc2)nc2ccccc12)=C\c1ccco1`, which inhibition is on record?
A: 63.2% (active)

Q: With `O=C(/C=C/c1ccco1)Nc1nc(-c2ccccn2)cs1` as the compound, how does the inhibition read?
A: 25.9%

Q: With `O=c1[nH]c2ccc(Cl)cc2c(O)c1Cc1ccccc1` as the compound, how does the inhibition read?
A: 3.4%

Q: With `O=C(CNC(=S)N(CCCN1CCOCC1)Cc1cccs1)N1CCCCCC1` as the compound, how does the inhibition read?
A: 55.1% (active)

Q: How did the inhibition turn out when `COc1ccc2c(c1)CC/C(=C/c1ccco1)C2=O` was run?
A: 57.4% (active)

Q: How did the inhibition turn out when `CC(C)(C)c1ccc(C(=O)NNc2cc(N3CCCCC3)nc(N3CCCCC3)n2)cc1` was run?
A: 18.1%

Q: Which inhibition does the source give for `O=C(CCc1ccc(S(=O)(=O)NCCc2ccccc2)cc1)Nc1ccc2c(c1)OCCO2` here?
A: -3.2%

Q: How did the inhibition turn out when `c1cc2c3c(cccc3c1)C(N1CCCCCC1)=N2` was run?
A: 12.7%

Q: How did the inhibition turn out when `CCN(Cc1ccccc1)C(=O)CSc1nc(C)cc(C)c1C#N` was run?
A: 5.3%

Q: How did the inhibition turn out when `CCCCS(=O)(=O)Nc1ccc(C)cn1` was run?
A: 57.3% (active)

Q: For `COc1cc(CN2CCN(c3ccc(C)cc3)CC2)cc([N+](=O)[O-])c1O`, which inhibition is on record?
A: 10.7%

Q: For `COc1cc(OC)cc(C(=O)OCC(=O)Nc2ccc(N3CCCCC3)cc2)c1`, which inhibition is on record?
A: -11.3%

Q: How did the inhibition turn out when `CCN(CC)c1ccc(/C=N/N2C(=O)c3ccccc3C2=O)c(O)c1` was run?
A: -18.7%

Q: With `Nc1cc(-c2cccc(Br)c2)nn1Cc1ccccc1` as the compound, how does the inhibition read?
A: 11.2%

Q: How did the inhibition turn out when `Cc1cc(NC(=O)COC(=O)CCCOc2ccc(Cl)cc2C)no1` was run?
A: 4.5%

Q: With `CCN1CCN(C2=CC3=CC(=C(C#N)C#N)CCC3CC2)CC1` (stereo not drawn) as the compound, how does the inhibition read?
A: 59.6% (active)

Q: `C=CCn1c(SCC)nc2sc3c(c2c1=O)CCc1ccccc1-3` was tested. Which inhibition did it give?
A: 5.8%

Q: With `COC(=O)c1ccc(NC(=O)C(=O)c2cccn2C)cc1` as the compound, how does the inhibition read?
A: 52.2% (active)

Q: With `CCCC(O)(c1ccc(Cl)cc1)C(CN1CCOCC1)c1ccccc1` (stereo not drawn) as the compound, how does the inhibition read?
A: 5.2%

Q: For `Cc1cc(C)cc(NC(=S)NCC2CCN(C(C)c3ccccc3)C2)c1` (stereo not drawn), which inhibition is on record?
A: -1.3%

Q: `Cc1ccc2cc(CCNC(=O)Cc3cccs3)c(=O)[nH]c2c1` was tested. Which inhibition did it give?
A: -0.6%

Q: `Cc1ccc(-c2nc(SCC(=O)Nc3cc(S(=O)(=O)N4CCCCC4)ccc3Cl)n[nH]2)cc1` was tested. Which inhibition did it give?
A: 10.9%

Q: `c1ccc(COCCN2CCN(CCOCc3ccccc3)CC2)cc1` was tested. Which inhibition did it give?
A: 3.2%

Q: How did the inhibition turn out when `COc1ccc(C(=O)Nc2nc3c(s2)Cc2cc(OC)ccc2-3)cc1` was run?
A: 26.8%

Q: For `Cc1nc2ccc(NC(=S)N3CCOCC3)cc2nc1C`, which inhibition is on record?
A: 45.1%
